# Assay results as given in PubChem BioAssay.
# Records with an inconclusive call do not appear. Calls of active or inactive are those of the source. Unless noted, cut-off not given; nearly all actives show AC50 up to about 26 µM.
# Experiments:
# [1] = viability loss in pontine glioma line – cell-based, SU-DIPG-XVII, MIPE5.0, CellTiter-Glo, qHTS, dose response (AID 1347060); conditions: CellTiter-Glo ATP luminescence;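 on AC50: cells exposed to compound for 48 hours before viability readout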
# [2] = JHH-DIPG-1 glioma cell viability, MIPE5.0 library, CellTiter-Glo luminescence, qHTS (AID 1347067); conditions: JHH-DIPG-1 glioma viability, CellTiter-Glo ATP luminescence;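 further: cells exposed to compound for 48 hours before readout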
# [3] = growth inhibition of DIPG cells – cell-based, MIPE5.0 library, qHTS (AID 1347068; cut-off not given, nearly all actives have IC50 up to about 30 µM;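 on IC50: cells exposed to compound for 48 hours before viability readout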); conditions: SU-DIPG-XXV viability
# [4] = viability loss in pontine glioma line – cell-based, SU-DIPG-XXV, MIPE5.0, CellTiter-Glo, qHTS, dose response (AID 1347065); conditions: CellTiter-Glo ATP luminescence;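 further: cells exposed to compound for 48 hours before ATP readout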
# [5] = growth inhibition of DIPG cells – cell-based, MIPE4.0 library, CellTiter-Glo luminescence, qHTS (AID 1347066; cut-off not given, nearly all actives have AC50 up to about 30 µM;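 further: cells exposed to compound for 48 hours before readout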); conditions: SU-DIPG-VI viability, CellTiter-Glo ATP luminescence
# [6] = viability loss with induced miR-34 in A549 – imaging, A549 dox-inducible miR-34, nuclei and caspase counts, primary screen (AID 1347080;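 active means compounds whose cell count with miR-34 switched on is under 0.7 times the count with it off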); conditions: A549 miR-34 inducible, Hoechst nuclei count, 48 h
# [7] = MELAS cybrid and Rieske KO viability enhancers – cell-based, MELAS cybrids, Rieske KO mouse fibroblasts, CellTiter-Glo, primary screen (AID 1508586;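 active means mean z-score across replicates of 1.96 or higher in either the MELAS or the Rieske mutant cell line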;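 further: z relative to plate mean and SD of compound and empty wells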); conditions: low glucose
compound,measurement,setting,value
CC(C)NCCCn1c(Sc2cc(Cl)cc(Cl)c2)nc2c(N)ncnc21,outcome,[1],inactive
same,outcome,[2],inactive
same,outcome,[3],inactive
Cc1[nH]nc2ncc(C(=O)N3CCC[C@H]3c3ccc(Cl)cc3)cc12,outcome,[1],inactive
same,outcome,[4],inactive
same,outcome,[3],inactive
CCCC1OC2C[C@H]3[C@@H]4CCC5=CC(=O)C=C[C@]5(C)[C@H]4C(O)C[C@]3(C)[C@]2(C(=O)CO)O1 (stereo not given in full),outcome,[1],inactive
same,outcome,[5],inactive
same,outcome,[3],inactive
CC(Nc1ncnc2nc[nH]c12)c1cc2cccc(Cl)c2c(=O)n1-c1ccccc1 (stereo not given),AC50,[1],18.6 µM (active)
same,AC50,[4],18.6 µM (active)
same,fold change,"[6]; stronger effect = lower value, cell number ratio, induced over uninduced",0.872 (inactive)
same,fold change,[6]; measured here: relative caspase fold change +Dox/-Dox,0.835
same,cell count,"[6]; measured here: total cells with miR-34 induction, stronger effect = lower value",6590
same,cell count,[6]; measured here: total cells without miR-34 induction,7550
same,z-score,"[7]; MELAS cybrid survival, CellTiter-Glo 48 h, stronger effect = higher value",-0.147 (inactive)
same,z-score,"[7]; Rieske KO mouse fibroblast survival, CellTiter-Glo 72 h",-0.173
COCCN1CCN(Cc2ccc(-c3n[nH]c4c3C(=O)c3c(NC(=O)NN5CCOCC5)cccc3-4)cc2)CC1,AC50,[1],0.295 µM (active)
same,AC50,[4],0.235 µM (active)
same,IC50,[3],0.263 µM (active)
[O-][n+]1cccc(-c2nc3c(Cl)cccc3cc2[C@@H](Nc2ncnc3cccnc23)C(F)(F)F)c1,outcome,[1],inactive
same,outcome,[2],inactive
Cn1ncnc1[C@H]1c2n[nH]c(=O)c3cc(F)cc(c23)N[C@@H]1c1ccc(F)cc1,AC50,[1],0.742 µM (active)
same,outcome,[2],inactive
same,outcome,[3],inactive
Nc1nccn2c(C3CCC(C(=O)O)CC3)nc(-c3cc4cccc(Cl)c4[nH]3)c12 (stereo not given),AC50,[1],4.17 µM (active)
same,AC50,[4],2.63 µM (active)
same,outcome,[3],inactive
C=CC(=O)N[C@H]1CN(c2nc(Nc3cn(C)nc3OC)c3ncn(C)c3n2)C[C@@H]1F,AC50,[1],18.6 µM (active)
same,AC50,[4],20.9 µM (active)
same,IC50,[3],16.6 µM (active)
COc1cc(C(N)=O)ccc1NC(=O)[C@@H]1N[C@@H](CC(C)(C)C)[C@@]2(C(=O)Nc3cc(Cl)ccc32)[C@H]1c1cccc(Cl)c1F,AC50,[1],23.5 µM (active)
same,AC50,[2],23.5 µM (active)
same,IC50,[3],16.6 µM (active)
NC(=O)c1cc(F)cc2c1C(=O)N(C1CCN(C3CCC(F)(F)CC3)CC1)C2,outcome,[1],inactive
same,outcome,[2],inactive
same,outcome,[3],inactive
CC[C@H](Nc1ncnc2nc[nH]c12)c1oc2ccccc2c(=O)c1-c1cccc(F)c1,outcome,[1],inactive
same,outcome,[3],inactive
CNC(=O)c1cc(Oc2ccc3nc(N[C@@H]4CCCC[C@H]4O)sc3c2)ccn1,outcome,[1],inactive
same,outcome,[3],inactive
O=C(NO)C1(CS(=O)(=O)c2ccc(Oc3ccc(Cl)cc3)cc2)CCOCC1,outcome,[1],inactive
same,AC50,[2],3.72 µM (active)
same,outcome,[3],inactive
C=C1CCC[C@]2(C)C=C3OC(=O)C(C)=C3C[C@@H]12,outcome,[1],inactive
same,outcome,[2],inactive
same,outcome,[3],inactive
Cc1onc(-c2ccc(F)cc2)c1COc1ccc(C(=O)N2CCS(=O)(=O)CC2)cn1,outcome,[1],inactive
same,outcome,[2],inactive
same,outcome,[3],inactive
